Data reported in PubChem BioAssay (Tox21).
Values without a mark were called inactive. Active and inactive are the calls of the source. Calls follow the shape of the dose curve; as a rule, active = well fitted cell-killing curve with a large enough effect in the repeat runs; inconclusive = weak or mixed curves, or effect the other way; inactive = flat fitted curve, though single readings scatter.

Assay: qHTS assay to identify small molecule HDAC inhibitors - cell viability counter screen (AID 1259365); also: nearly all actives have a fitted effect of over 50% in size
Details: HCT-116 viability, CellTiter-Glo ATP luminescence, 2 h; series mostly up to 92.4 µM
Source text: U.S. Tox21 Program National Center for Advancing Translational Sciences [NCATS] NIH Chemical Genomics Center [NCGC] U.S. Environmental Protection Agency [EPA] National Institutes of Environmental Health Sciences [NIEHS] National Toxicology Program [NTP] U.S. Food and Drug Administration [FDA] Tox21 Assay Overview: Histone deacetylases (HDACs) are a group of epigenetic enzymes that regulate gene expression by histone deacetylation. HDACs are capable of introducing epigenetic modifications and such aberrations contribute to the onset and progression of several human diseases, thus making HDACs a popular therapeutic target. For identifying endogenous class I/II HDAC inhibitors a homogenous, luminogenic HDAC I/II cell based assay was used to measure the relative activity of class I and II HDACs from cells. Wild type HCT-116 cells were used to screen Tox21 compound libraries for identifying class I/II HDAC inhibitors.
Tox21 Assay Protocol Summary: HCT-116 cells were dispensed at 1,500 per well in 5uL of culture medium into white solid bottom 1536-well plates (Greiner Bio-One, Monroe, NC) using a Multidrop Combi (Thermo Scientific, Waltham, MA) dispenser. The assay plates were incubated at 37 C and 5% CO2 for an overnight, and then 23nL of compounds dissolved in DMSO and positive control were transferred using a Pintool station (Wako, San Diego, CA). The assay plates were incubated at 37C and 5% CO2 for 2hr. After compound treatment, 4uL of CellTiter-Glo reagent (Promega Corporation, Madison, WI) was added to each well of the assay plates using Flying Reagent Dispenser (FRD, Aurora Discovery, San Diego, CA) and incubated the assay plates at room temperature for 30min. The luminescence signal was quantified using a ViewLux plate reader (Perkin Elmer, Shelton, CT).
% is scaled to controls: 0 for no effect and ±100 for the full control effect.

Row | Compound | outcome | activity change, negative = cytotoxicity
1 | CCCc1ccc(N)cc1 | inactive | –
2 | CCn1cc(C(=O)O)c(=O)c2cc(F)c(N3CCN(C)CC3)cc21 | – | 2.46% [at 19 µM]
3 | NCCN1CCNC1=O | inactive | –
4 | Nc1[nH]c(=O)ncc1F | inactive | –
5 | Cc1c(F)cc2c(=O)c(C(=O)O)cn3c2c1CCC3C (stereo not given) | inactive | –
6 | CN(C)CCOC(c1ccc(Cl)cc1)c1ccccn1 (stereo not given) | inactive | –
7 | NC(=O)c1ncn([C@@H]2O[C@H](CO)[C@@H](O)[C@H]2O)c1O | inactive | –
8 | COC(=O)[C@H]1[C@H]2C[C@@H]3c4[nH]c5cc(OC)ccc5c4CCN3C[C@H]2C[C@@H](OC(=O)COc2ccc(OC)cc2)[C@@H]1OC | inactive | –
9 | c1ccc2cnncc2c1 | inactive | –
10 | C=CC(=O)OCCCCCC | inactive | –
11 | CCCCC1CCCCC(=O)O1 (stereo not given) | inactive | –
12 | C[N+](C)(C)CC[N+]1(C)Cc2c(Cl)c(Cl)c(Cl)c(Cl)c2C1 | inactive | –
13 | O=S(=O)(O)c1ccccc1O | inactive | –
14 | COc1cc(O)cc(O)c1 | inactive | –
15 | CSc1ccc(C=O)cc1 | inactive | –
16 | Cc1nc(-c2ccc(OCC(C)C)c(C#N)c2)sc1C(=O)O | inactive | –
17 | CCCCCCCCCCCCCCCCCCOCC(O)CO (stereo not given) | inactive | –
18 | CCCCCCC(CCCCCCCCCCC(=O)OCC(COC(C)=O)OC(C)=O)OC(C)=O (stereo not given) | inactive | –
19 | CCN1CCCC1CNC(=O)c1cc(S(N)(=O)=O)ccc1OC (stereo not given) | inactive | –
20 | CN(C)CCn1nnnc1SCC1=C(C(=O)O)N2C(=O)[C@@H](NC(=O)Cc3csc(N)n3)[C@H]2SC1 | inactive | –

Row | Compound | outcome | activity change, negative = cytotoxicity
21 | CC(C)=CC(=O)O | inactive | –
22 | NC(CS)C(=O)O (stereo not given) | inactive | –
23 | CC(C)N1C(=O)c2ccccc2C1=O | inactive | –
24 | CC/C=C\C#N | inactive | –
25 | CC(C)COC(=O)C(C)C | inactive | –
26 | CCO[Si](C)(OCC)OCC | inactive | –
27 | CC(=O)N[C@@H](CCC(N)=O)C(=O)O | inactive | –
28 | CCCCc1ccc(N)cc1 | inactive | –
29 | C=C(C)C(=O)NCCC[N+](C)(C)C | inactive | –
30 | Cn1ccc2cc3c(cc21)CCN3C(=O)Nc1cccnc1 | – | -0.0806% [at 19 µM]
31 | NC(=O)c1ncn([C@@H]2O[C@H](CO)[C@@H](O)[C@H]2O)c1N | inactive | –
32 | CC(C)c1ccc2oc3nc(N)c(C(=O)O)cc3c(=O)c2c1 | inactive | –
33 | CCCCCCOC(=O)CC(CC(=O)OCCCCCC)(OC(=O)CCC)C(=O)OCCCCCC | inactive | –
34 | NCC[C@H](O)C(=O)N[C@@H]1C[C@H](N)[C@@H](O[C@H]2O[C@H](CN)[C@@H](O)[C@H](O)[C@H]2O)[C@H](O)[C@H]1O[C@H]1O[C@H](CO)[C@@H](O)[C@H](N)[C@H]1O | – | 1.82% [at 0.349 µM]
35 | C1COCCO1 | inactive | –
36 | CCCCC=O | inactive | –
37 | CC/C=C\CCCCO | inactive | –
38 | CCCC(C)C(=O)O (stereo not given) | inactive | –
39 | FC(F)(F)C(F)(F)C(F)(F)C(F)(F)C(F)(F)C(F)(F)C(F)(F)C(F)(F)C(F)(F)C(F)(F)F | – | 4.94% [at 8.39 µM]
40 | CC1=CC(C)C(C=O)C(C)C1 (stereo not given) | inactive | –
